# Data taken from paper PMC4081100, “A DNA-binding-site landscape and regulatory network analysis for NAC transcription factors in Arabidopsis thaliana”.
# Tests used:
# Assay in all cases: universal protein binding microarray (PBM); transcription factors of Arabidopsis thaliana; high values mean tight binding
# [1] = target: T1, GST-ANAC092(1-176) (Arabidopsis thaliana, UniProt Q9FKA0 1-176); conditions: protein: recombinant; tags: GST; chain copies: 2; dsDNA, one strand shown
# T1 sequence: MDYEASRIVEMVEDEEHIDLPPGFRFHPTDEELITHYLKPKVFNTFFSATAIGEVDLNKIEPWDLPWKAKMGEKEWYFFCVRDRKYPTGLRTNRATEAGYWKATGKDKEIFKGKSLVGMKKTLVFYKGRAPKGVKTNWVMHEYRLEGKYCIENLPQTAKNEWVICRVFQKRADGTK
# In short: (§1)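 GST-tagged NAC-domain, full-length or DNA-binding-domain proteins were induced in cells, with zinc acetate added for zinc-finger proteins. They were purified on glutathione–Sepharose 4B and quantified by A280 or anti-GST western blot. Each was applied at 200 to 500 nM final, in duplicate, to custom all-10-mer Agilent 4 × 180K arrays made double-stranded by primer extension, with gapped and ungapped 8-mers scored. Binding is the normalised enrichment score (E-score).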
# [2] = target: T2, GST-ANAC019 NAC domain (Arabidopsis thaliana, UniProt Q9C932 14-162); conditions: protein: recombinant; tags: GST; chain copies: 2; dsDNA, one strand shown
# T2 sequence: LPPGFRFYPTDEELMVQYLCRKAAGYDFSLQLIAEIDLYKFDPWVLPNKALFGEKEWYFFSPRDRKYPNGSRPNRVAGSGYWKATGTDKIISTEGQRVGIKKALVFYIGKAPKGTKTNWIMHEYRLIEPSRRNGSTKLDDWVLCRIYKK
# In short: as §1
# [3] = target: T3, GST-ANAC055(1-171) (Arabidopsis thaliana, UniProt Q9LDY8 1-171); conditions: protein: recombinant; tags: GST; chain copies: 2; dsDNA, one strand shown
# T3 sequence: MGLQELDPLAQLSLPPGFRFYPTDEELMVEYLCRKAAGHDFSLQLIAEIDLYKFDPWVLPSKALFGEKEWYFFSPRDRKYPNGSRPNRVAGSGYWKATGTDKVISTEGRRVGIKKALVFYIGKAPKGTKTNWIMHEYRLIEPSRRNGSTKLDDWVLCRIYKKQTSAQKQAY
# In short: as §1
# [4] = target: T4, GST-ATAF1 NAC domain (Arabidopsis thaliana, UniProt Q39013 7-158); conditions: protein: recombinant; tags: GST; chain copies: 2; dsDNA, one strand shown
# T4 sequence: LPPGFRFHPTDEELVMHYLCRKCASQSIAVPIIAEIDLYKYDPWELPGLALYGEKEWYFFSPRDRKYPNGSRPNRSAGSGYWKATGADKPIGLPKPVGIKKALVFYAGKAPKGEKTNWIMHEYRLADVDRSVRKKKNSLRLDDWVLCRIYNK
# In short: as §1
# [5] = target: T5, GST-ANAC092(1-285) full length (Arabidopsis thaliana, UniProt Q9FKA0 1-285); conditions: protein: recombinant; tags: GST; chain copies: 2; dsDNA, one strand shown
# T5 sequence: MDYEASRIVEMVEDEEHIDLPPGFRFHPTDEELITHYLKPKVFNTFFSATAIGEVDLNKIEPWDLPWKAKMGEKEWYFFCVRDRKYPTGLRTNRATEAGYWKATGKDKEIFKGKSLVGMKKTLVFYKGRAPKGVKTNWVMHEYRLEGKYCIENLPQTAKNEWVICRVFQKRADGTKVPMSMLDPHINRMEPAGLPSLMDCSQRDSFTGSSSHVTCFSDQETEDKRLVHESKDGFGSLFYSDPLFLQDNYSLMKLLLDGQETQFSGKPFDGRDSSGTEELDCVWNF
# In short: as §1
# [6] = target: T6, GST-NAP(1-166) (Arabidopsis thaliana, UniProt O49255 1-166); conditions: protein: recombinant; tags: GST; chain copies: 2; dsDNA, one strand shown
# T6 sequence: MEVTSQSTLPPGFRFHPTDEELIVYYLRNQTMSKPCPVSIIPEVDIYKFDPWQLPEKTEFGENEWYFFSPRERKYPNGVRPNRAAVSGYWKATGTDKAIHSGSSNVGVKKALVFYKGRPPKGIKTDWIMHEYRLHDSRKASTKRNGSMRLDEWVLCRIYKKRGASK
# In short: as §1
# [7] = target: T7, GST-NTL8 NAC domain (Arabidopsis thaliana, UniProt Q9XIN7 14-156); conditions: protein: recombinant; tags: GST; chain copies: 2; dsDNA, one strand shown
# T7 sequence: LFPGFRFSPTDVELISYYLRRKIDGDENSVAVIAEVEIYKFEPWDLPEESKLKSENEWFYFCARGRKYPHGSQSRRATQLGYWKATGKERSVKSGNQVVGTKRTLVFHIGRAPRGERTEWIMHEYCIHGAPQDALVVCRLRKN
# In short: as §1
# [8] = target: T8, GST-VND3 NAC domain (Arabidopsis thaliana, UniProt Q9FH59 12-162); conditions: protein: recombinant; tags: GST; chain copies: 2; dsDNA, one strand shown
# T8 sequence: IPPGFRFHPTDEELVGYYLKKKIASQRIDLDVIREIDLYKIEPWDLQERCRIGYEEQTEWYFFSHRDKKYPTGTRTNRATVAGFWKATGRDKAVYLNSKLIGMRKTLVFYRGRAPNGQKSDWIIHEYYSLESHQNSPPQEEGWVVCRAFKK
# In short: as §1
# [9] = target: T9, GST-VND7 NAC domain (Arabidopsis thaliana, UniProt Q9C8W9 9-158); conditions: protein: recombinant; tags: GST; chain copies: 2; dsDNA, one strand shown
# T9 sequence: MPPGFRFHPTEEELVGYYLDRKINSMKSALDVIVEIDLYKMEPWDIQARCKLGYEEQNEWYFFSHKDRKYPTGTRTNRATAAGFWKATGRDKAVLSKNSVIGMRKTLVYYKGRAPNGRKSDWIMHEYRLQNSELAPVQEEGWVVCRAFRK
# In short: as §1
# [10] = target: GST-WRKY1(266-371) (Arabidopsis thaliana, UniProt Q9SI37 266-371); conditions: protein: recombinant; tags: GST; dsDNA, one strand shown
# In short: as §1
# [11] = target: GST-NTL6(1-168) (Arabidopsis thaliana, UniProt Q9SCK6 1-168); conditions: protein: recombinant; tags: GST; chain copies: 2; dsDNA, one strand shown
# In short: as §1
# [12] = target: T10, GST-NST2(1-184) (Arabidopsis thaliana, UniProt Q9M274 1-184); conditions: protein: recombinant; tags: GST; chain copies: 2; dsDNA, one strand shown
# T10 sequence: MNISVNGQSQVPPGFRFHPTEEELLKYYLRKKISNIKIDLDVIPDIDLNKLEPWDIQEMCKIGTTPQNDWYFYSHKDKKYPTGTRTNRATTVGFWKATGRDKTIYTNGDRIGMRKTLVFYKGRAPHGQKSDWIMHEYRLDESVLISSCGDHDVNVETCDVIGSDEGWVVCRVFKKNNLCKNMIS
# In short: as §1
# [13] = target: T11, GST-SND1(1-203) (Arabidopsis thaliana, UniProt Q9LPI7 1-203); conditions: protein: recombinant; tags: GST; chain copies: 2; dsDNA, one strand shown
# T11 sequence: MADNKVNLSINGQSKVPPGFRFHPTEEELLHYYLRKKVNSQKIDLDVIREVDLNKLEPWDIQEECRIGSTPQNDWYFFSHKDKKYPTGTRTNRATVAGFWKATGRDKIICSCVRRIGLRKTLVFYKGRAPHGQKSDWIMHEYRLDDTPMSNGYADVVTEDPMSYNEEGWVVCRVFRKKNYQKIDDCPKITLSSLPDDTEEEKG
# In short: as §1
# GST-NTL6(1-168), sequence (Q9SCK6 1-168): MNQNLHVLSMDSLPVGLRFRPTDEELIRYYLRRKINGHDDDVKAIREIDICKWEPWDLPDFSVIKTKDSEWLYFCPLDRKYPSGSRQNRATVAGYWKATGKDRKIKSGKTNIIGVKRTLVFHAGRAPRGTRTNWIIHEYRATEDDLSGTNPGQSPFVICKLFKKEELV
# GST-WRKY1(266-371), sequence (Q9SI37 266-371): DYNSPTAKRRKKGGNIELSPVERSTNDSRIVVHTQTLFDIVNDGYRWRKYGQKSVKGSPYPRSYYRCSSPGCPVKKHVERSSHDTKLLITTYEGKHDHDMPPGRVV
sequence,measurement,setting,value
ACTAGTCA,binding signal,[1],0.0862 E-score
same,binding signal,[2],0.0985 E-score
same,binding signal,[3],0.134 E-score
same,binding signal,[4],0.0655 E-score
same,binding signal,[5],0.0648 E-score
same,binding signal,[6],0.0759 E-score
same,binding signal,[7],0.128 E-score
same,binding signal,[8],0.108 E-score
same,binding signal,[9],0.0656 E-score
same,binding signal,[10],0.435 E-score
CACGCGAA,binding signal,[1],0.343 E-score
same,binding signal,[11],0.17 E-score
same,binding signal,[3],0.0997 E-score
same,binding signal,[5],0.402 E-score
same,binding signal,[12],0.188 E-score
same,binding signal,[7],0.0576 E-score
same,binding signal,[13],0.213 E-score
ACGCCACC,binding signal,[1],0.456 E-score
same,binding signal,[2],0.145 E-score
same,binding signal,[3],0.0815 E-score
same,binding signal,[4],0.262 E-score
same,binding signal,[5],0.472 E-score
same,binding signal,[6],0.0741 E-score
same,binding signal,[12],0.276 E-score
same,binding signal,[13],0.408 E-score
AAGACCAA,binding signal,[11],0.18 E-score
same,binding signal,[2],0.0878 E-score
same,binding signal,[3],0.172 E-score
same,binding signal,[4],0.105 E-score
same,binding signal,[5],0.124 E-score
same,binding signal,[12],0.18 E-score
same,binding signal,[8],0.151 E-score
same,binding signal,[9],0.124 E-score
same,binding signal,[10],0.42 E-score
GCTAAGGA,binding signal,[11],0.41 E-score
same,binding signal,[5],0.142 E-score
same,binding signal,[13],0.064 E-score
GTCAACGA,binding signal,[8],0.0713 E-score
same,binding signal,[9],0.104 E-score
same,binding signal,[10],0.486 E-score
AGGTAAGG,binding signal,[11],0.27 E-score
same,binding signal,[2],0.101 E-score
same,binding signal,[5],0.0822 E-score
same,binding signal,[7],0.424 E-score
same,binding signal,[13],0.147 E-score
CTTTTGAC,binding signal,[1],0.158 E-score
same,binding signal,[11],0.0997 E-score
same,binding signal,[3],0.114 E-score
same,binding signal,[4],0.168 E-score
same,binding signal,[5],0.0903 E-score
same,binding signal,[8],0.12 E-score
same,binding signal,[9],0.101 E-score
same,binding signal,[10],0.448 E-score
ACGGCAGT,binding signal,[1],0.207 E-score
same,binding signal,[2],0.418 E-score
same,binding signal,[3],0.311 E-score
same,binding signal,[4],0.212 E-score
same,binding signal,[5],0.263 E-score
same,binding signal,[6],0.0813 E-score
same,binding signal,[12],0.138 E-score
same,binding signal,[8],0.342 E-score
same,binding signal,[9],0.238 E-score
same,binding signal,[10],0.0779 E-score
GCACGCGA,binding signal,[1],0.287 E-score
same,binding signal,[5],0.429 E-score
same,binding signal,[12],0.191 E-score
same,binding signal,[13],0.286 E-score
AGGAAATC,binding signal,[1],0.0998 E-score
same,binding signal,[11],0.102 E-score
same,binding signal,[12],0.0993 E-score
same,binding signal,[7],0.437 E-score
same,binding signal,[13],0.0802 E-score
AAAGGTAA,binding signal,[11],0.262 E-score
same,binding signal,[3],0.192 E-score
same,binding signal,[5],0.0772 E-score
same,binding signal,[6],0.0527 E-score
same,binding signal,[12],0.199 E-score
same,binding signal,[7],0.402 E-score
same,binding signal,[13],0.124 E-score
GCTAAGCA,binding signal,[11],0.411 E-score
same,binding signal,[12],0.0614 E-score
same,binding signal,[13],0.155 E-score
GTATTGAC,binding signal,[1],0.0776 E-score
same,binding signal,[3],0.0594 E-score
same,binding signal,[5],0.147 E-score
same,binding signal,[6],0.121 E-score
same,binding signal,[8],0.0734 E-score
same,binding signal,[9],0.0877 E-score
same,binding signal,[10],0.455 E-score
GGGGGTAA,binding signal,[11],0.147 E-score
same,binding signal,[5],0.166 E-score
same,binding signal,[7],0.403 E-score
same,binding signal,[13],0.229 E-score
CTAAGGAA,binding signal,[1],0.125 E-score
same,binding signal,[11],0.47 E-score
same,binding signal,[5],0.128 E-score
same,binding signal,[12],0.144 E-score
same,binding signal,[7],0.246 E-score
same,binding signal,[13],0.306 E-score
ATTTCCTC,binding signal,[11],0.148 E-score
same,binding signal,[12],0.115 E-score
same,binding signal,[7],0.437 E-score
same,binding signal,[13],0.091 E-score
AGGAAACC,binding signal,[11],0.0999 E-score
same,binding signal,[5],0.13 E-score
same,binding signal,[7],0.482 E-score
same,binding signal,[13],0.0696 E-score
ACACGACT,binding signal,[1],0.104 E-score
same,binding signal,[2],0.411 E-score
same,binding signal,[3],0.364 E-score
same,binding signal,[4],0.336 E-score
same,binding signal,[5],0.171 E-score
same,binding signal,[6],0.179 E-score
same,binding signal,[12],0.19 E-score
same,binding signal,[8],0.309 E-score
same,binding signal,[9],0.265 E-score
same,binding signal,[10],0.312 E-score
CTACGCCA,binding signal,[1],0.283 E-score
same,binding signal,[4],0.057 E-score
same,binding signal,[5],0.34 E-score
same,binding signal,[12],0.147 E-score
same,binding signal,[13],0.454 E-score
ACGCGATC,binding signal,[1],0.314 E-score
same,binding signal,[5],0.402 E-score
same,binding signal,[6],0.116 E-score
same,binding signal,[12],0.198 E-score
same,binding signal,[13],0.364 E-score
ATTGACCA,binding signal,[1],0.0698 E-score
same,binding signal,[3],0.072 E-score
same,binding signal,[4],0.107 E-score
same,binding signal,[5],0.0788 E-score
same,binding signal,[7],0.163 E-score
same,binding signal,[8],0.129 E-score
same,binding signal,[9],0.0794 E-score
same,binding signal,[10],0.482 E-score
